# PubChem BioAssay (NCATS)
# Values joined by “and” are separate entries in the source; they are usually repeats but may differ in a detail not shown here. Equal values may be shown once. Records with an inconclusive call do not appear. Active and inactive are the calls of the source. Unless noted, the call rests on the fitted dose curve; in most records, active means well fitted curve in the direction sought with a large enough effect; inconclusive means small, poorly fitted or top-dose-only effect, or another doubt; inactive means no such curve, though single readings can be large; an effect the other way counts as inactive or inconclusive.
# Assays:
# [1] = molecular target: Hexokinase-4 (Homo sapiens) + Glucokinase regulatory protein (Homo sapiens) (UniProt P35557+Q14397); assay: qHTS assay for inhibitors of recombinant human GCK-GKRP interaction: HTRF assay (AID 743207);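 further: 0% = DMSO with GCK present and -100% = DMSO wells lacking GCK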
# Sequence of Hexokinase-4 (Homo sapiens) + Glucokinase regulatory protein (Homo sapiens) (P35557 whole entry, looked up): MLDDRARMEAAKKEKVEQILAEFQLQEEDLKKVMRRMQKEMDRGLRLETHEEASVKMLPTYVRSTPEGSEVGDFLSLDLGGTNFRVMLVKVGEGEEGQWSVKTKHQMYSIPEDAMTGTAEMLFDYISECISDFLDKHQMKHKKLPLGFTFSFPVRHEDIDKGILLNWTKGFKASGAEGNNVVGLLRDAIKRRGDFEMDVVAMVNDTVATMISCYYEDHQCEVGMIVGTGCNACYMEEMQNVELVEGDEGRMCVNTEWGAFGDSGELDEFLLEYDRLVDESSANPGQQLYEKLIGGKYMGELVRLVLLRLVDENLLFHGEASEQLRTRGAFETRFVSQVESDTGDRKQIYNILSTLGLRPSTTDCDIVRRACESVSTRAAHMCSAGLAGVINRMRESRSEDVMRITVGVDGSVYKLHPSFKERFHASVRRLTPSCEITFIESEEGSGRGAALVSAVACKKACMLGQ
# Sequence of Hexokinase-4 (Homo sapiens) + Glucokinase regulatory protein (Homo sapiens) (Q14397 whole entry, looked up): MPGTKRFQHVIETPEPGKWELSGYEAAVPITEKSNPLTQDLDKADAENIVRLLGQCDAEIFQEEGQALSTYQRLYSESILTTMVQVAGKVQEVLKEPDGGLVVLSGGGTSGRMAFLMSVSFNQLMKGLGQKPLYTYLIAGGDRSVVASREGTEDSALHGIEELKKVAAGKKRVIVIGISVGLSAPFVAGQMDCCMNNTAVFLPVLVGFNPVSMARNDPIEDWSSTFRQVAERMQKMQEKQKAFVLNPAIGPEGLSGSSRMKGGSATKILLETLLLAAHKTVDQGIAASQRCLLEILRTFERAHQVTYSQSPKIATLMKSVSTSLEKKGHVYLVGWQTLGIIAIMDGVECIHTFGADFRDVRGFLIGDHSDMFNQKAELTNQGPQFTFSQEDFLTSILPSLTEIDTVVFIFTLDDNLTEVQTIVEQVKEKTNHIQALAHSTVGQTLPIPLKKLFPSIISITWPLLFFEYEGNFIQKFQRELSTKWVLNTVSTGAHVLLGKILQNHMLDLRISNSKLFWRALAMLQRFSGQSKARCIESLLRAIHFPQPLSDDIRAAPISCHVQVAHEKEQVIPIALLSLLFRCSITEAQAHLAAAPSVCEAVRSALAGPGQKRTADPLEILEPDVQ
# Outline: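 5 nM GST-GCK + 5 nM FLAG-GKRP + 2 uM S6P, pH 7.1 buffer (25 mM Hepes, 2 mM MgCl2, 25 mM KCl, 1 mM DTT, Tween/BSA); pin-transferred cpd; anti-FLAG XL665/anti-GST K; 60 min RT; HTRF.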
# [2] = qHTS Assay for Identifying Gametocytocidal Compounds (AID 743244); further: potency means the concentration at half of the fitted maximal effect;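 on max response: on the % scale 0 is the no-effect control and ±100 the full control effect; actives lower the fluorescent signal which means gametocytes are killed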; settings: P. falciparum 3D7 stage III-V gametocytes, alamarBlue, 72 h; max response: stronger effect = lower value
# Outline: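 Viability read-out was resazurin reduction (alamarBlue, 24 h) measured at Ex 525/Em 598 nm. Beforehand, late-stage (III-V) 3D7 P. falciparum gametocytes at 20,000 cells/well were incubated with compound 72 h at 37C under 5% CO2.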
# [3] = qHTS profiling of the MIPE4 collection as inhibitors of Plasmodium falciparum (3D7) proliferation (AID 743344; call rule not given here;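 further: scaled between DMSO vehicle wells and 0.29 µM artemisinin as full inhibition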); settings: P. falciparum 3D7 in erythrocytes, SYBR Green DNA fluorescence, 72 h; at 28.5 µM (top of the series)
# Outline: (§1)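 Parasite DNA was quantified by SYBR Green I fluorescence (ex 485, em 535 nm) after overnight lysis in saponin/Triton buffer at room temperature. Cultures at 0.3% parasitemia and 2.5% hematocrit were first exposed to compound for 72 h at 37 C; signals were normalised to artemisinin (0.29 uM) and vehicle wells.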
# [4] = qHTS profiling of the MIPE4 collection as inhibitors of Plasmodium falciparum (DD2) proliferation (AID 743345; call rule not given here); settings: P. falciparum Dd2 in erythrocytes, SYBR Green DNA, 72 h; at 28.5 µM (top of the series) unless noted
# Outline: as §1
# [5] = qHTS profiling of the MIPE4 collection as inhibitors of Plasmodium falciparum (DD2) proliferation (Rep 2) (AID 743346; call rule not given here); settings: P. falciparum Dd2 in erythrocytes, SYBR Green DNA, 72 h; at 28.5 µM (top of the series)
# Outline: as §1
# [6] = qHTS assay for cell viability of HEK293 cells (AID 743288); settings: ATP luminescence (CellTiter-Glo), 18 h; max response: stronger effect = lower value; further: on the % scale 0 is the no-effect control and ±100 the full control effect; nearly all actives have a fitted effect of over 50% in size
# Outline: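 Viable-cell counts were inferred from luciferase-based ATP content in HEK293 cells seeded at 2,000/well, pre-incubated ≥5 h, then dosed with DMSO-solubilised compounds for 18 h at 37 C.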
# [7] = qHTS assay for cell viability of the p53RE-bla HCT-116 cell line (AID 743292); further: on the % scale 0 is the no-effect control and ±100 the full control effect; nearly all actives have a fitted effect of over 55% in size
# Outline: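 CellSensor p53RE-bla HCT-116 cells, 4,000/well, preincubated 5 h at 37 C, then exposed to compounds in DMSO for 16 h at 37 C. Viability read as CellTiter-Glo luminescence (intracellular ATP) after 30 min at room temperature.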
# [8] = qHTS profiling for inhibitors of Plasmodium falciparum (3D7) proliferation (AID 743322);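 further: infected erythrocytes exposed to compound for 72 h before lysis; 100% = DMSO vehicle wells and 0% = 0.29 µM artemisinin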; settings: P. falciparum 3D7 proliferation; at 28.7 µM (top of the series) unless noted
# Outline: as §1
# [9] = qHTS profiling for inhibitors of Plasmodium falciparum (DD2) proliferation (AID 743323; call rule not given here); settings: lower = more inhibition; at 28.7 µM (top of the series) unless noted
# Outline: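 1536-well qHTS; infected RBCs 0.3% parasitemia/2.5% Hct final; cpd 72 h 37 C 5% CO2; lysis buffer + SYBR Green I, o/n RT dark; FI 485/535; norm. to 0.29 uM artemisinin and DMSO, plate-stack corrected.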
structure (smiles),measurement,setting,value
COC(=O)[C@@H](N)CCCN=C(N)N[N+](=O)[O-],outcome,[1],inactive
same,max response,[2],6.28% (inactive)
same,"parasite growth, % of DMSO control",[3],91.3%
same,"parasite growth remaining, % of DMSO control (lower = more inhibition)",[4],94.8%
same,"parasite growth, % of control (lower = inhibition)",[5],82%
COCCn1c2c([n+](Cc3cnccn3)c1C)C(=O)c1ccccc1C2=O,Potency,[2],0.372 µM (active)
CC1=NN=C(c2ccc(N)cc2)c2cc3c(cc2C1)OCO3,outcome,[1],inactive
same,max response,[2],7.34% (inactive)
same,"parasite growth, % of DMSO control",[3],133%
same,"parasite growth remaining, % of DMSO control (lower = more inhibition)",[4],108%
same,"parasite growth, % of control (lower = inhibition)",[5],93%
O=C(N[C@H]1CN2CCC1CC2)c1ccc(Cl)cc1,outcome,[1],inactive
same,"parasite growth, % of DMSO control",[3],89.4%
same,"parasite growth remaining, % of DMSO control (lower = more inhibition)",[4],82.1%
same,"parasite growth, % of control (lower = inhibition)",[5],31.9%
O=S(=O)(c1ccc(Cl)cc1)c1ccc(Cl)cc1,max response,[2],-16% (inactive)
same,max response,[6],-6.49% (inactive) and -9.97% (inactive) and -17.8% (inactive)
same,Potency,[7],inactive
NCc1cc(=O)[nH]o1,outcome,[1],inactive
same,max response,[2],24.8% (inactive)
CC(C)(C)NC[C@H](O)c1ccc(O)cc1Cl,max response,[2],2.84% (inactive)
O=C(Nc1cc(C(F)(F)F)cc(C(F)(F)F)c1)c1cc(Cl)ccc1O,Potency,[2],7.43 µM (active)
CC[C@@]1(O)C(=O)OCc2c1cc1n(c2=O)Cc2cc3ccccc3nc2-1,outcome,[1],inactive
same,max response,[2],-1.6% (inactive)
same,"parasite growth remaining, % of DMSO control (lower = more inhibition)",[4],12.9%
same,"parasite growth, % of control (lower = inhibition)",[5],19.3%
c1ccc(CCCN2CCN(CCOC(c3ccccc3)c3ccccc3)CC2)cc1,outcome,[1],inactive
same,"parasite growth, % of DMSO control",[3],9.93%
same,"parasite growth remaining, % of DMSO control (lower = more inhibition)",[4],25.6%
same,"parasite growth, % of control (lower = inhibition)",[5],18.7%
Clc1ccc(C(c2ccc(Cl)cc2)n2cc[n+](CC(OCc3ccc(Cl)cc3Cl)c3ccc(Cl)cc3Cl)c2)cc1 (centres undefined),Potency,[2],1 µM (active)
C[C@@]12O[C@@H](C[C@]1(O)CO)n1c3ccccc3c3c4c(c5c6ccccc6n2c5c31)CNC4=O,Potency,[2],5.9 µM (active)
CN[C@@H](C)C(=O)N[C@H]1CCCC[C@H]2CC[C@@H](C(=O)N[C@@H](c3ccccc3)c3cn(CCCCc4ccc(CCCCn5cc([C@@H](NC(=O)[C@@H]6CC[C@@H]7CCCC[C@H](NC(=O)[C@H](C)NC)C(=O)N76)c6ccccc6)nn5)cc4)nn3)N2C1=O,Potency,[2],2.64 µM (active)
C/C=C(/C)C(=O)O[C@H]1C(C)=C2[C@H]([C@@H]1OC(=O)CCCCCCC)[C@@](C)(OC(C)=O)C[C@H](OC(=O)CCC)[C@@]1(O)[C@H]2OC(=O)[C@@]1(C)O,outcome,[1],inactive
same,remaining parasite growth % (stronger effect = lower value),[8],-0.149%
same,"activity, percent of control",[9],1.02%
Clc1cnc(Oc2ccc(Oc3ncc(Cl)cc3Cl)cc2)c(Cl)c1,outcome,[1],inactive
same,max response,[2],17.9% (inactive)
same,max response,[6],-12.9% (inactive)
same,Potency,[7],inactive
NC1CC1c1ccccc1 (centres undefined),outcome,[1],inactive
same,"parasite growth, % of DMSO control",[3],95.6%
same,"parasite growth remaining, % of DMSO control (lower = more inhibition)",[4],17.6%
same,"parasite growth, % of control (lower = inhibition)",[5],105%
C[C@]12CCC3C(CC[C@H]4C[C@H](O)CC[C@]34C)C1CC[C@@H]2C(=O)CO (some centres undefined),outcome,[1],inactive
same,max response,[2],12.3% (inactive)
C[C@]12N[C@H](Cc3ccccc31)c1ccccc12,outcome,[1],inactive
same,max response,[2],-6.68% (inactive) and -2.83% (inactive) and -7.09% (inactive)
C[N+](C)(C)CC(=O)O,max response,[2],-4.91% (inactive)
COC(=O)c1cncn1C(C)c1ccccc1 (centres undefined),max response,[2],-7.45% (inactive)
Oc1ccc2c3c1O[C@H]1c4[nH]c5c(c4C[C@@]4(O)[C@@H](C2)N(CC2CC2)CC[C@]314)C[C@@]1(O)[C@H]2Cc3ccc(O)c4c3[C@@]1(CCN2CC1CC1)[C@H]5O4,outcome,[1],inactive
same,"parasite growth, % of DMSO control",[3],10.3%
same,"parasite growth remaining, % of DMSO control (lower = more inhibition)",[4],25.9%
same,"parasite growth, % of control (lower = inhibition)",[5],13%
Nc1cccc2c(N)cccc12,Potency,[2],25.1 µM (active)
NC(CCP(=O)(O)O)C(=O)O (centres undefined),outcome,[1],inactive
same,max response,[2],12.6% (inactive)
COc1ccc2c(c[n+](C)c3c4cc5c(cc4ccc23)OCO5)c1OC,outcome,[1],inactive
same,remaining parasite growth % (stronger effect = lower value),[8],47.6%
same,"activity, percent of control",[9],36.7%
same,"parasite growth, % of DMSO control",[3],71.2%
same,"parasite growth remaining, % of DMSO control (lower = more inhibition)",[4],74.8%
same,"parasite growth, % of control (lower = inhibition)",[5],99%
CC(O)CN1CCN(CC(=O)[O-])CCN(CC(=O)[O-])CCN(CC(=O)[O-])CC1.[Gd+3] (centres undefined),max response,[2],1.03% (inactive) and -10.9% (inactive)
CCC1(CCC(C)C)C(=O)NC(=O)NC1=O,max response,[2],2.89% (inactive)
S=C(SSC(=S)N1CCCCC1)N1CCCCC1,Potency,[2],0.148 µM (active)
O=S(=O)(O)C(F)(F)C(F)(F)C(F)(F)C(F)(F)F,max response,[2],-9.45% (inactive)
same,max response,[6],-11.1% (inactive) and -18% (inactive)
same,Potency,[7],inactive
CCOCCOC(C)=O,max response,[2],4.31% (inactive)
same,max response,[6],-0.828% (inactive)
same,Potency,[7],inactive
CC[C@@H](C(=O)O)C1CC[C@H](C)C([C@@H](C)[C@H](O)[C@H](C)C(=O)[C@H](CC)C2O[C@]3(C=C[C@@H](O)[C@]4(CC[C@@](C)(C5CC[C@](O)(CC)[C@H](C)O5)O4)O3)[C@H](C)C[C@@H]2C)O1 (some centres undefined),Potency,[2],0.0526 µM (active)
CC(C)NCC(O)c1ccc([N+](=O)[O-])cc1 (centres undefined),max response,[2],-16.1% (inactive)
